# In PubChem BioAssay:
# Where “and” joins values, the source holds several entries; their conditions need not be identical. Equal values may be shown once. Records with an inconclusive call do not appear. For some assays here: Potency and affinity values are given separately. Some structures have more than one record in an assay (separate samples or runs), and their calls can disagree. Calls of active or inactive are those of the source. Cut-off read from the data, not from the text of the source, unless noted: active = parasite load remaining mostly below about 12% (no sharp cut-off); inactive = mostly above about 10%.
# Columns and labels:
# [1] = biological target: ATP-dependent translocase ABCB1 (Homo sapiens) (UniProt P08183); experiment: P-glycoprotein substrate transport blockade – cell-based (AID 377; in the data active = fluorescence slope change above about 50%); details: MDR1-expressing cells, fluorescent substrate accumulation slope; stronger effect = higher value; concentration not given here
# [2] = blockers of polyQ-driven CASP3 activation – cell-based (AID 1583); details: polyglutamine-induced caspase-3 activation, cell assay; stronger effect = higher value;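 tested at 10 µM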
# [3] = yeast 75Q aggregation reduction – 75Q-TubU reporter (AID 1593); details: Yeast 75Q polyglutamine aggregation reporter
# [4] = restoration of touch response, mutant HTT neurons – whole organism, C. elegans mechanosensory neurons, N-terminal huntingtin (AID 1599); details: C. elegans polyQ-huntingtin mechanosensory neurons, stronger effect = higher value
# [5] = blockers of cytochrome c efflux from mitochondria – biochemical, purified mitochondria (AID 1603); details: stronger effect = lower value;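 note: mouse liver mitochondria challenged with calcium chloride; signal normalized to the plate average as 100%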
# [6] = polyglutamine aggregate formation blockers (AID 1604); details: polyglutamine-induced protein aggregation inhibition assay; stronger effect = higher value; tested at 2.5 µM
# [7] = rescue of PC12 cells from polyQ htt toxicity – LDH release (AID 1610); details: PC12 mutant huntingtin toxicity, final LDH at 4 uM, stronger effect = lower value
# [8] = glutamate transport activators, MN-1 cells, MN-1 cell line (AID 1612); details: MN-1 motor neuron cells, stronger effect = higher value;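 note: tested at 1 µM final; 0% = mean of DMSO vehicle wells on each plate; positive means more glutamate uptake than control and negative means less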
# [9] = 75Q-TubH aggregate inhibition, S. cerevisiae, yeast (AID 1616); details: S. cerevisiae 75Q-TubH polyglutamine aggregation suppression; stronger effect = higher value
# [10] = compounds altering circadian rhythm period length – cell-based, LOPAC library, luminescence reporter (AID 2774; call rule not given here;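 note: values are relative to mean of DMSO wells on each plate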); details: circadian reporter cells, at 7 µM, actives lie on both sides
# [11] = compounds altering viability of human ES cells (AID 493140; call rule not given here;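 note: cells exposed to compounds for four days before counting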); details: human embryonic stem cell survival screen; stronger effect = higher value
# [12] = P. berghei load reduction in hepatocytes – cell-based, HepG2, luciferase luminescence, HepG2 viability, primary screen (AID 624349);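 note: 100% = mean of DMSO negative control wells on the same plate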; details: P. berghei liver stage in HepG2, luciferase luminescence, concentration not given here; parasite load remaining: stronger effect = lower value; viability: measured here: HepG2 viability without parasites
# [13] = test system: Hepatitis C virus NS3 helicase; experiment: blockers of NS3h binding to ssDNA – biochemical, fluorescence polarization, LOPAC1280 library, primary screen (AID 687035; in the data active = inhibition above about 37%); details: Purified HCV NS3 helicase, Cy5-dT15 ssDNA binding fluorescence polarization; stronger effect = higher value; concentration not given here
# [14] = compounds altering Cy5-DNA-NS3h complex signal – biochemical, LOPAC1280, artefact control for HCV NS3 helicase inhibitor project (AID 687037; call rule not given here); details: Cy5-DNA-NS3h complex fluorescence interference counterscreen
# [15] = biological target: 6-phosphogluconate dehydrogenase, decarboxylating (Homo sapiens) (UniProt P52209); experiment: inhibition of human phosphogluconate dehydrogenase – biochemical, recombinant enzyme, NADPH absorbance, primary screen (AID 1159550;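 active = at least 20% inhibition of 6-phosphogluconate dehydrogenase activity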); details: recombinant 6PGD, NADPH absorbance 341 nm; at 10 µM; stronger effect = higher value
# [16] = viability loss in pontine glioma line – cell-based, SU-DIPG-IV, MIPE4.0, CellTiter-Glo, qHTS, dose response (AID 1347063; cut-off not given, nearly all actives have AC50 up to about 30 µM;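 note: compound exposure lasted 48 hours before the viability readout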); details: CellTiter-Glo ATP luminescence
# [17] = viability loss in pontine glioma line – cell-based, SU-DIPG-XXV, MIPE5.0, CellTiter-Glo, qHTS, dose response (AID 1347065; cut-off not given, nearly all actives have AC50 up to about 26 µM;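 note: cells exposed to compound for 48 hours before ATP readout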); details: CellTiter-Glo ATP luminescence
# [18] = growth inhibition of DIPG cells – cell-based, MIPE4.0 library, CellTiter-Glo luminescence, qHTS (AID 1347066; cut-off not given, nearly all actives have AC50 up to about 30 µM;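 note: cells exposed to compound for 48 hours before readout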); details: SU-DIPG-VI viability, CellTiter-Glo ATP luminescence
# [19] = chitosan synthesis blockers in C. neoformans – flow cytometry, Cibacron Brilliant Red staining (AID 1347148; call rule not given here;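 note: compound exposure lasted three days at 37 degrees C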); details: Cryptococcus neoformans chitosan, stronger effect = lower value; at 10 µM unless noted
# [20] = blockers of cellular phospholipid synthesis – cell-based, LOPAC library, screen 4, primary screen (AID 1347384; call rule not given here); details: animal cells, phospholipid biosynthesis inhibition screen; at 10 µM
# [21] = MELAS cybrid and Rieske KO viability enhancers – cell-based, MELAS cybrids, Rieske KO mouse fibroblasts, CellTiter-Glo, primary screen (AID 1508586;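 active = mean z-score across replicates of 1.96 or higher in either the MELAS or the Rieske mutant cell line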;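 note: z relative to plate mean and SD of compound and empty wells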); details: low glucose
# [22] = biological target: Mitogen-activated protein kinase 7 (Homo sapiens) (UniProt Q13164); experiment: Gal4-ERK5 driven luciferase induction – cell-based, HTS, primary screen (AID 1508626;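 active = luciferase signal above three times the same-plate solvent-only control wells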;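 note: luciferase driven by Gal4-ERK5 fusion binding five Gal4 sites before minimal TATA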); details: HeLa Gal4-ERK5 transactivation, 18 h, at 5 µM, stronger effect = higher value
# [23] = galactose survival enhancers in mitochondrial complex I cybrids – cell-based, galactose medium, ATP luminescence, primary screen (AID 1645843;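 active = z-score of at least 1.8 in each of two replicates, scored against plate mean and spread of sample wells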;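 note: positive z means more ATP and so rescue of galactose-driven cybrid death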); details: complex I mutant cybrid cells, 72 h, stronger effect = higher value
# [24] = viability loss with induced miR-34 in A549 – imaging, A549 dox-inducible miR-34, nuclei and caspase counts, primary screen (AID 1347080;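 active = compounds whose cell count with miR-34 switched on is under 0.7 times the count with it off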); details: A549 miR-34 inducible, Hoechst nuclei count, 48 h
# [25] = biological target: NAD(+) hydrolase SARM1 (Homo sapiens) (UniProt Q6SZW1); experiment: blocking NAD cleavage by SARM1 SAM-TIR – cell lysate, NAD-Glo luminescence (AID 1508614;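 active = compound whose remaining NAD level is above about 45 nM, limit read from the data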;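 note: higher remaining NAD means stronger inhibition of SARM1 NADase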); details: SAM-TIR HEK293T lysate NADase, at 1 µM, stronger effect = higher value
# [26] = MELAS cybrid survival, CellTiter-Glo 48 h, stronger effect = higher value
# [27] = Rieske KO mouse fibroblast survival, CellTiter-Glo 72 h
# [28] = stronger effect = lower value, cell number ratio, induced over uninduced
# [29] = measured here: relative caspase fold change +Dox/-Dox
# [30] = measured here: total cells with miR-34 induction, stronger effect = lower value
# [31] = measured here: total cells without miR-34 induction
# Chain of 6-phosphogluconate dehydrogenase, decarboxylating (Homo sapiens) (P52209 whole entry, looked up): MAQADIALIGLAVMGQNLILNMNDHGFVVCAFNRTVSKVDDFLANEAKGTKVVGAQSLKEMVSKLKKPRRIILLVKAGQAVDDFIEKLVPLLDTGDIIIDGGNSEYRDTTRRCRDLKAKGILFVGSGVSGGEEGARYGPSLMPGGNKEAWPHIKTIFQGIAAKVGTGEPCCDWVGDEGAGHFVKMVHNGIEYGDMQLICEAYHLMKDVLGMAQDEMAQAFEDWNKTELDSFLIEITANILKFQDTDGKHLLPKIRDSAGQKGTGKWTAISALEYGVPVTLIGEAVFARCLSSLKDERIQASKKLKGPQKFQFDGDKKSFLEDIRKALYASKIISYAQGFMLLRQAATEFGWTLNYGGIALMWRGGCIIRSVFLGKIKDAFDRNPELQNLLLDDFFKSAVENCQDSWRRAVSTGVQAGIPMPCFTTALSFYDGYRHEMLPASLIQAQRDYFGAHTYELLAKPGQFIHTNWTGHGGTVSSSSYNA
# Chain of NAD(+) hydrolase SARM1 (Homo sapiens) (Q6SZW1 whole entry, looked up): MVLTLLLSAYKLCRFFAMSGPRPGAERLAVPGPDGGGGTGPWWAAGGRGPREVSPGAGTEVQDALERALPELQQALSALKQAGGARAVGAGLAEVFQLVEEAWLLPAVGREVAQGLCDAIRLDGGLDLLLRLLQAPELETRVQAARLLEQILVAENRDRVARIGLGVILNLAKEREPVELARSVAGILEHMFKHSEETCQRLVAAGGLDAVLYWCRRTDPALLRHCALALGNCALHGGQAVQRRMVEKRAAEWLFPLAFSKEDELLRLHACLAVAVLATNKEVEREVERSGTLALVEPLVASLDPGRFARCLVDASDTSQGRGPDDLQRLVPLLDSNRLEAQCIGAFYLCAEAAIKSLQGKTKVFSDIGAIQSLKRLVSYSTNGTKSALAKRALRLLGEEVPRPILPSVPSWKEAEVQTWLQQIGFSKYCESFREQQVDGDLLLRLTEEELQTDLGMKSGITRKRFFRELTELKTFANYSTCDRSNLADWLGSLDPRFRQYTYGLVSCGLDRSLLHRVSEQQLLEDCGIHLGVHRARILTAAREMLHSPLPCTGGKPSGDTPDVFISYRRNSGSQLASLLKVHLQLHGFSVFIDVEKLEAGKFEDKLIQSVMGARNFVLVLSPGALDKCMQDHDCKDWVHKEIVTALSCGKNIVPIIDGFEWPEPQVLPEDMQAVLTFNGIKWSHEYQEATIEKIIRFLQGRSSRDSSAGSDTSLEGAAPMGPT
# Chain of Mitogen-activated protein kinase 7 (Homo sapiens) (Q13164 whole entry, looked up, the tested form may be a part): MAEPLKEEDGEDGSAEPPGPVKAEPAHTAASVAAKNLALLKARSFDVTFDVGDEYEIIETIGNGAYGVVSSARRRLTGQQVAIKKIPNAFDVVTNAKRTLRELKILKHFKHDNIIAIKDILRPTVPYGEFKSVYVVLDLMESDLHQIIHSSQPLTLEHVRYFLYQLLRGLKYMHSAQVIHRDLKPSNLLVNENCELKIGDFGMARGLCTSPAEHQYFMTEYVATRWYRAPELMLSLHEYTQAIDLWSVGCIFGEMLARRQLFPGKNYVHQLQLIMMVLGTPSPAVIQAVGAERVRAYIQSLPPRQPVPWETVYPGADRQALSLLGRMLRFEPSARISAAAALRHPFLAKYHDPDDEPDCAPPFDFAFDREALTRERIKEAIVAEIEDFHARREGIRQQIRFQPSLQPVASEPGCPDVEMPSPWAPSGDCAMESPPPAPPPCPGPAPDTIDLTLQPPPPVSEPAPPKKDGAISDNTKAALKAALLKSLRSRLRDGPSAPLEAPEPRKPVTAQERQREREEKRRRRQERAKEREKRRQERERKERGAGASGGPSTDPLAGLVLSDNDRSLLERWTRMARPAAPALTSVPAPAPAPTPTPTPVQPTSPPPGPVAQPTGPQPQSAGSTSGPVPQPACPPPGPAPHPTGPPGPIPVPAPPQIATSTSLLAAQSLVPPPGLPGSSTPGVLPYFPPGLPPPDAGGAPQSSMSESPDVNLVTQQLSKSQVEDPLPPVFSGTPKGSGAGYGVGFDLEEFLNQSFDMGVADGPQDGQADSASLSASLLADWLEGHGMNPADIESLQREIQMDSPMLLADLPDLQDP
# Chain of ATP-dependent translocase ABCB1 (Homo sapiens) (P08183 whole entry, looked up): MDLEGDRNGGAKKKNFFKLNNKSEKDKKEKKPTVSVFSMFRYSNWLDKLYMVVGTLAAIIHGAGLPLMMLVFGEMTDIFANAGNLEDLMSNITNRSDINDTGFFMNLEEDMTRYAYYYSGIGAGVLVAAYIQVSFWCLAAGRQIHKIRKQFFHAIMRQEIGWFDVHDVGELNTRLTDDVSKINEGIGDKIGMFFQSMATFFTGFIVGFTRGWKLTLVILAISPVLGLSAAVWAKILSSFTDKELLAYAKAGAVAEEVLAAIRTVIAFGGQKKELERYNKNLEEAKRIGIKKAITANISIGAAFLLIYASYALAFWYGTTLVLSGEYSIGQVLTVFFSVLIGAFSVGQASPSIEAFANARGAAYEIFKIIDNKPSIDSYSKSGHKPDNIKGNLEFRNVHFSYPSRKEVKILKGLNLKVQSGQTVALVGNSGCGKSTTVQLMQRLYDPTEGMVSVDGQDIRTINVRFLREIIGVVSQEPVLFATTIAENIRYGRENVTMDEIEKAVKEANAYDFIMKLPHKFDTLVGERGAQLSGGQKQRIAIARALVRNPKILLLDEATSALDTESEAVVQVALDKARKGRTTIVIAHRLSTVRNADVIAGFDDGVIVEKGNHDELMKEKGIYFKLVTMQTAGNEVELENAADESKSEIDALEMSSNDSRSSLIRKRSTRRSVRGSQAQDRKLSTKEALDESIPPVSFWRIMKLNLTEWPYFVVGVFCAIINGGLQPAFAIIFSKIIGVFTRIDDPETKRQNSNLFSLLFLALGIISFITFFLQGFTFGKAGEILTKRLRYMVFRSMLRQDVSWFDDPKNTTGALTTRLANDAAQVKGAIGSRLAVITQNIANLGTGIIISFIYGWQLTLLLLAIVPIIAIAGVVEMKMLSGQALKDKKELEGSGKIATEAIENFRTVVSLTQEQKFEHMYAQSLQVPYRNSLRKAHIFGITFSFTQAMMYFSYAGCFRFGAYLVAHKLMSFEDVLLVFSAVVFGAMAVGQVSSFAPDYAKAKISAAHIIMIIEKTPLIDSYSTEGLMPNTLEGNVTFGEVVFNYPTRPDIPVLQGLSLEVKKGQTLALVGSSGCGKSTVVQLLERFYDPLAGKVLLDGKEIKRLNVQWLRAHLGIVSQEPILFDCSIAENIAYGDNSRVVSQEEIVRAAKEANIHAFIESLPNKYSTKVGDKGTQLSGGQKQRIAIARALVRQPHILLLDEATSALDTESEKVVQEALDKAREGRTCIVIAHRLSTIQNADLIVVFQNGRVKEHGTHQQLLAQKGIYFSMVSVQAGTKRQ
smiles,measurement,setting,value
NC(=NCc1ccccc1)NC(=O)c1nc(Cl)c(N)nc1N,fluorescence slope change,[1],28% (inactive)
same,inhibition,[2],7.39%
same,score,[3],1.09
same,rescue above control,[4],5.46
same,cytochrome c release ratio,[5],0.99
same,inhibition of aggregation,[6],14.3%
same,normalised LDH release,[7],1.01
same,glutamate uptake change,[8],12.4%
same,aggregation suppression score,[9],1.26
same,period change,[10],0.11 h (inactive)
same,survival,[11],1.67 (inactive)
same,parasite load remaining,[12],116% (inactive) and 20% (inactive)
same,viability,[12],89.9% and 61%
same,inhibition,[13],-1% (inactive)
same,fluorescence ratio (interference),[14],1 (inactive)
same,inhibition,[15],-0.294% (inactive)
same,outcome,[16],inactive
same,AC50,[17],18.6 µM (active)
same,outcome,[18],inactive
same,fold fluorescence,[19],5.57 [at 156.4 µM] (inactive)
same,outcome,[20],inactive
same,z-score,[21]; [26],2.18 (active) and 1.24 (inactive)
same,z-score,[21]; [27],1.18 and 1.91
same,luciferase signal,[22],56 AU (inactive)
same,z-score,[23],-0.87 (inactive) and -0.455 (inactive)
CN(C)CCCO[C@@H]1[C@H]2OC(C)(C)O[C@H]2O[C@@H]1[C@H](O)CO,parasite load remaining,[12],63.5% (inactive)
same,viability,[12],92.5%
same,inhibition,[15],8.75% (inactive)
same,fold change,[24]; [28],0.9 (inactive)
same,fold change,[24]; [29],1.16
same,cell count,[24]; [30],9050
same,cell count,[24]; [31],10100
same,z-score,[21]; [26],0.565 (inactive)
same,z-score,[21]; [27],-0.271
same,luciferase signal,[22],44 AU (inactive)
C[C@@H]1C(=O)O[C@H]2C[C@@]34[C@H]5C[C@@H](C(C)(C)C)[C@]36[C@@H](OC(=O)[C@@H]6O)O[C@@]4(C(=O)O5)[C@]21O,parasite load remaining,[12],48.8% (inactive)
same,viability,[12],110%
same,inhibition,[15],0.379% (inactive)
same,fold change,[24]; [28],0.95 (inactive)
same,fold change,[24]; [29],1.75
same,cell count,[24]; [30],10300
same,cell count,[24]; [31],10800
same,z-score,[21]; [26],0.0275 (inactive)
same,z-score,[21]; [27],-1.08
same,z-score,[23],0.435 (inactive)
CN[C@@H]1[C@@H](O[C@H]2O[C@H](CO)[C@@H](N)[C@H](O)[C@H]2O)O[C@H]2C[C@@H](N)[C@@H](O[C@H]3[C@H](O)[C@@H](O)[C@H](N)C[C@@H]3N)O[C@@H]2[C@@H]1O,parasite load remaining,[12],21.5% (inactive)
same,viability,[12],69%
same,inhibition,[15],3.92% (inactive)
same,fold change,[24]; [28],0.906 (inactive)
same,fold change,[24]; [29],1.04
same,cell count,[24]; [30],9860
same,cell count,[24]; [31],10900
same,z-score,[21]; [26],0.598 (inactive)
same,z-score,[21]; [27],0.317
same,remaining NAD,[25],10 nM (inactive)
same,luciferase signal,[22],28 AU (inactive)
same,z-score,[23],0.86 (inactive)
O=C1O[C@H]([C@@H](O)CO)C(O)=C1O,parasite load remaining,[12],-6.73% (active)
same,viability,[12],110%
same,inhibition,[15],-9.94% (inactive)
same,fold change,[24]; [28],0.839 (inactive)
same,fold change,[24]; [29],1.22
same,cell count,[24]; [30],7560
same,cell count,[24]; [31],9010
same,z-score,[21]; [26],-0.883 (inactive)
same,z-score,[21]; [27],-0.395
same,remaining NAD,[25],10 nM (inactive)
same,luciferase signal,[22],60 AU (inactive)
C#C[C@]1(O)CC[C@H]2[C@@H]3CCC4=C(CCC(=O)C4)[C@H]3CC[C@@]21C,survival,[11],25.3 (inactive)
same,parasite load remaining,[12],17.7% (inactive) and 100% (inactive)
same,viability,[12],48% and 90.5%
same,inhibition,[15],-2.85% (inactive)
same,fold change,[24]; [28],0.896 (inactive)
same,fold change,[24]; [29],0.927
same,cell count,[24]; [30],7990
same,cell count,[24]; [31],8920
same,z-score,[21]; [26],0.723 (inactive)
same,z-score,[21]; [27],0.808
same,remaining NAD,[25],10 nM (inactive)
same,luciferase signal,[22],44 AU (inactive)
